Compound activity from PubChem BioAssay.
Hits are enriched below; roughly 2.4% of the tested compounds scored in any of these assays.
POLI inh – inhibitors of human DNA polymerase iota | Q9UNA4 | Pol iota fluorescent replication assay, 10 min | Potency, µM (series often up to 115 µM), usual class: inhibitors | 390,000 tested, 1% active | AID 588590
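Fluorescent replication assay read twice, at 0 min and 10 min after adding 50 nM (final) substrate. Enzyme (10 nM) and compounds were first incubated 15 min at room temperature; enzyme-free buffer wells were negative controls.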
POLB inh – blocks human DNA polymerase beta activity. Potency, µM (titrated, usually from 114 µM), most hits filed as inhibitors. P06746. Pol beta primer extension/strand displacement, fluorescence kinetic. 340,000 tested, 1.3% active
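Kinetic readout of DNA synthesis with strand displacement by Pol beta. Compound and 10 nM enzyme sit 15 min at room temperature; 50 nM substrate starts the reaction, read immediately and at 10 min.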
WRN helicase inh – WRN helicase (human) inhibition; WRN helicase unwinding, fluorescent forked duplex, kinetic; Potency, µM (series often up to 114 µM), actives largely listed as inhibitors; 360,000 tested, 0.46% active; also: nearly all actives have a fitted effect of over 55% in size
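Enzyme (20 nM final) and test compound sit together 15 min at room temperature before substrate addition. Substrate is a single-forked duplex oligonucleotide (100 nM) labelled with fluorophore and quencher, with 2 mM ATP; helicase unwinding raises red fluorescence, read kinetically.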
FEN1 inhibitor – human FEN1 inhibition. P39748. Recombinant FEN1 flap cleavage, fluorescence, 15 min. Potency, µM (top dose mostly 114 µM), actives largely listed as inhibitors. 390,000 tested, 0.35% active; also: nearly all actives have a fitted effect of over 65% in size
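Steps: FEN1 (10 nM) dispensed; compound added by pin tool; 15 min at room temperature; substrate added to 50 nM final; reads at 0 min and 15 min; data normalized and fitted (four-parameter Hill).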
POLK inh – DNA polymerase kappa (human) inhibition; Q9UBT6; purified Pol kappa, fluorescent DNA synthesis assay, 10 min; Potency, µM (doses to about 107 µM), hits mostly inhibitors; 400,000 tested, 0.53% active
Target sequence (Q9UBT6 whole entry, looked up): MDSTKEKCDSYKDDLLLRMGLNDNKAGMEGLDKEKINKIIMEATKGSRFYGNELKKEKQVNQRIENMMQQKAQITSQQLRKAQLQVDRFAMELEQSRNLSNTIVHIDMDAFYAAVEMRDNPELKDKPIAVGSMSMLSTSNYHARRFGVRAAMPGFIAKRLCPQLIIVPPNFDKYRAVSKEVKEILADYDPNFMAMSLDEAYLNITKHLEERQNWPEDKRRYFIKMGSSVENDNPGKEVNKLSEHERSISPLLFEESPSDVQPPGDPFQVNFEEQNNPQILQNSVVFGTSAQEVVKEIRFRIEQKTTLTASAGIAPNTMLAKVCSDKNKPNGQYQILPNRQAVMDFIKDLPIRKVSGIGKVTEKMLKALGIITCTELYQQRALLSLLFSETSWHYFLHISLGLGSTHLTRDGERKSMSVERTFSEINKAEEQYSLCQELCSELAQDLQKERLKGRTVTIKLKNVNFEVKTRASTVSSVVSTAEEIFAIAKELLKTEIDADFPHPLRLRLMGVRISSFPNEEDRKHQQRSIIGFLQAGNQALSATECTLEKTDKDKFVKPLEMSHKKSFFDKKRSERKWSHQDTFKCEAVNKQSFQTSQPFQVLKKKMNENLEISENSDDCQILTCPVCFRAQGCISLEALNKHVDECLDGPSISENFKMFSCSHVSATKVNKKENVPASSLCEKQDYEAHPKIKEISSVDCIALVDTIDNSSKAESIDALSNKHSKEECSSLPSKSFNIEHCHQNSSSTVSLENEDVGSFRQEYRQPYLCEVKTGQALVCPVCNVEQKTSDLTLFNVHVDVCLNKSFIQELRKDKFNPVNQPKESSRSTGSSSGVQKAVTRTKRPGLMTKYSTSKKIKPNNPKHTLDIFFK
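Activity was followed as the change in fluorescence between reads at 0 and 10 min after starting the reaction with 50 nM substrate. Beforehand, 10 nM polymerase had been preincubated with compound for 15 min at room temperature.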
POLH inh – DNA polymerase eta (human) inhibition; recombinant Pol eta, fluorescent DNA replication assay; Potency, µM (series often up to 114 µM), hits mostly inhibitors; 390,000 tested, 1.2% active; Q9Y253
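Pol eta at 10 nM preincubated with compounds 15 min at room temperature; reaction started with fluorescent substrate (50 nM final) and read kinetically at 0 and 10 min.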
Numbers stand for hits; i = inactive; ? = inconclusive; nt = not tested or not shown; [ ] = another dose, or the depositor's remark. Calls follow the shape of the dose curve; as a rule, active = well fitted curve in the direction sought with a large enough effect; inconclusive = small, poorly fitted or top-dose-only effect, or another doubt; inactive = no such curve, though single readings can be large; an effect the other way counts as inactive or inconclusive.

SMILES	POLI inh	POLB inh	WRN helicase inh	FEN1 inhibitor	POLK inh	POLH inh
CCC1(c2ccc(O)cc2)NC(=O)NC1=O (configuration not stated)	nt	nt	nt	nt	i	nt
OC(Br)C(O)C(O)N1CCCc2ccccc21 (configuration not stated)	i	nt	nt	?	i	nt
COc1ccc(NC(=O)Cn2c(=O)n(CCc3ccccc3)c(=O)c3c4c(sc32)CCCC4)cc1	i	i	nt	i	i	i
Cc1cc2nc(-c3ccc(SCC(=O)N4CCN(C(=O)c5ccco5)CC4)nc3)[nH]c2cc1C	?	35.5µM	?	i	?	79.4µM
COc1ccc(C2C3C=CCCC3(C)C(=O)N2Cc2ccccc2)cc1Cl (configuration not stated)	i	nt	nt	i	i	nt
CCCCCC(O)c1ccc([C@H]2CCC(=O)[C@@H]2CCCCCCC(=O)O)cc1 (some centres not stated)	nt	nt	nt	nt	i	nt
O=C(CSc1nc2c(oc3ccccc32)c(=O)[nH]1)Nc1cccc(Cl)c1	?	71µM	nt	i	i	i
O=C(C[N+]1(CCO)CCOCC1)c1cccs1	i	nt	nt	i	i	nt
O=C(CC1CCCCC1)N1CCCC(c2nc(-c3ccc(S(=O)(=O)N4CCCC4)cc3)no2)C1 (configuration not stated)	?	35µM	i	i	i	?
COC1=C(OC)C(=O)c2ccccc2C1=O	22µM	28µM	nt	?	i	?
CC(O)c1cccc2cc(C(O)CNC(C)(C)C)oc12 (configuration not stated)	nt	nt	nt	nt	i	nt
COc1ccc(NC(=O)CSc2ccc(-c3sc(C)nc3C)nn2)cc1OC	?	25µM	i	i	i	i
COc1cc2nc(CCNCc3ccccc3)nc(NC3CCN(C)CC3)c2cc1OC	i	nt	nt	45µM	i	nt
O=C(O)COc1cccc(/C=C2/SC(=S)N(Cc3ccccc3)C2=O)c1	?	?	?	i	i	79µM
Cc1c(C(=O)O)sc2nc(/C=C/c3cccc(F)c3)[nH]c(=O)c12	i	45µM	i[11.6 µM]	?	i	79µM
O=C(O)c1cc(N/N=C/c2cccs2)ccc1Cl	nt	22.4µM	nt	nt	nt	nt
CC(=O)c1c(C)nc(-c2ccc(Cl)cc2)nc1N	i	i	i	i	i	i
CC(C)C(=O)Nc1nc2c(ncn2[C@H]2CC(O)[C@@H](CO)O2)c(=O)[nH]1 (some centres not stated)	i	nt	nt	i	i	nt
CC(/C=C1\SC(=S)N(NS(=O)(=O)c2ccccc2)C1=O)=C\c1ccccc1	?	i	i[11.6 µM]	i	i	79µM
CCCCCCc1cc2cc(-c3nnc(-c4ccccc4O)o3)c(=O)oc2cc1O	?	?	i	i	i	1.8µM
C(=Nc1cnc2ccccc2c1)c1ccnc2ccccc12	i	nt	nt	i	i	nt
CC(C)(C)OC(=O)NC(NC(=O)OCC1c2ccccc2-c2ccccc21)C(=O)O (configuration not stated)	nt	nt	nt	nt	i[12 µM]	nt
COC(=O)c1c(C)cc(O)cc1O	i	nt	i	i	i	i
Cc1cc(=O)oc2cc(OCC(=O)N/N=C/c3ccccc3[N+](=O)[O-])ccc12	28.2µM	31.6µM	?	?	?	?
CCOc1cc2ccccc2cc1C(=O)OCC(=O)Nc1ccc(Br)cc1	i	nt	nt	i	i	nt
SMILES	POLI inh	POLB inh	WRN helicase inh	FEN1 inhibitor	POLK inh	POLH inh
COc1cc2c(NC3CCN(C)CC3)nc(N3CCCN(C)CC3)nc2cc1OCCCCCN(C)C	?	nt	nt	22µM	i	nt
CC(C)ON([C@@H](C(=O)NO)C(C)C)S(=O)(=O)c1ccc(-c2ccccc2)cc1	nt	nt	nt	nt	i	nt
Cc1coc2c(C)c3oc(=O)c(CCC(=O)N[C@@H](C)C(=O)N[C@@H](Cc4ccccc4)C(=O)O)c(C)c3cc12	i	?	i	i	?	28µM
Cc1c(Cl)cccc1-n1nnc(-c2nc(-c3ccc4c(c3)OCO4)no2)c1C	i	i	nt	i	i	nt
O[C@@H]1Cc2ccccc2O[C@H]1c1ccccc1	i	nt	i	i	i	i
COC(=O)C1=C(CSc2nc3c(cc2C#N)CN(C)CC3)OC(N)=C(C#N)C1c1ccc(F)cc1 (configuration not stated)	14.1µM	?	?	i	70.8µM	?
c1cc2c3c(cccc3c1)C(N1CCOCC1)=N2	i	i	i	i	i	i
O=C(O)C1CC(CCCP(=O)(O)O)CCN1 (configuration not stated)	nt	nt	nt	nt	i	nt
O=C(OCc1cc(=O)n2c(n1)sc1ccccc12)c1ccc(O)cc1O	40µM	2.8µM	i	i	79µM	?
O=C1CC(C(=O)Nc2ccc(O)c(C(=O)O)c2)C(c2ccccc2)O1 (configuration not stated)	?	i	i	i	i	50.1µM
Cc1cccc(NC(=O)c2cc(-c3ccc(C)c(C)c3O)n[nH]2)c1	79.4µM	i	i	i	i	i
O=C(COc1ccccc1F)Nc1ccc(-c2nc3ccccc3s2)cc1	i	45µM	nt	i	i	i
Cc1oc(-c2ccccc2F)nc1CS(=O)CC(=O)NCc1ccc(Cl)cc1 (configuration not stated)	i	i	i	i	i	i
C(=Nc1cccnc1)c1ccc2ccccc2n1	i	nt	nt	i	i	nt
CCOc1ccc(NC(=O)CN2CCCN(Cc3cc(C)ccc3C)S2(=O)=O)cc1	89.1µM	i	nt	?	?	i
O=[N+]([O-])c1ccc2c(c1)C=CC2	79µM	nt	nt	i	79µM	nt
Cc1ccc(S(=O)(=O)Nc2cc(=O)[nH]c(SCC(=O)Nc3cccc(C(F)(F)F)c3)n2)cc1	i	i	i	i	i	i
CCc1ccc(S(=O)(=O)c2nnn3c2nc(NCCc2ccccc2)c2sccc23)cc1	i	i	nt	i	i	i
O=[N+]([O-])c1ccc(O/N=[N+](\[O-])N2CCN(c3ncccn3)CC2)c([N+](=O)[O-])c1	?	nt	nt	i	i	nt
Cc1ccc2nccc(/C=C/c3ccc(N(C)C)cc3)c2c1	i	nt	nt	i	i	nt
COc1cc(C2CC(=O)N(Cc3ccc(F)cc3)c3ccccc3S2)cc(OC)c1OC (configuration not stated)	i	i	nt	i	i	i
O=C1/C(=C\c2cccc(O)c2)SC(=S)N1Cc1ccccc1	i	i	i	i	i	i
COc1cccc(CNC(=O)CCn2cnc3ccccc3c2=O)c1	?	14µM	nt	i	i	i
O=C(NC1CCCC1)c1sc(=S)n2c1[nH]c(=O)c1ccccc12	?	?	i	?	i	56µM
CCOC(=O)c1c(C)oc2nc(C)nc(N(C)Cc3ccccc3)c12	i	i	nt	i	i	i
O=C(c1ccccc1O)N1CCOCC1	i	i	i	i	i	i
Cc1ccc(N2CC(C(=O)OCC(=O)Nc3ccc(Cl)cc3)CC2=O)cc1 (configuration not stated)	79µM	nt	i	i	i	i
COc1cc2c(NC3CCN(C(C)C)CC3)nc(N3CCCN(C)CC3)nc2cc1OCCOCCN(C)C	?	nt	nt	40µM	i	nt
